# Screens as filed in PubChem.
# This is a sample that favours compounds with a hit; in the whole collection about 12% have one here.
# JMJD2A Tudor: JMJD2A Tudor domain (human) inhibition | AlphaScreen JMJD2A-Tudor / H3K4me3 peptide binding | AID 504339 | O75164 | Potency, µM (doses to about 114 µM), inactives show at the top dose activity change, negative = inhibition, usual class: inhibitors | 4.4% of 390,000 active; further: on the % scale 0 is the no-effect control and ±100 the full control effect; nearly all actives have a fitted effect of over 50% in size
# BAZ2B inh: blocks human BAZ2B. Q9UIF8. AlphaScreen BAZ2B-H3K14Ac peptide displacement. 4.4% of 360,000 active. Potency, µM (series often up to 114 µM), for the others: top-dose activity change, negative = inhibition, hits mostly inhibitors; further: on the % scale 0 is the no-effect control and ±100 the full control effect; nearly all actives have a fitted effect of over 60% in size
#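 Compounds, titrated to a top concentration of 110 uM, were incubated 30 min at room temperature with preformed BAZ2B/acetyl-K14 H3 peptide complex (50 nM each). Proximity signal was measured by AlphaScreen after 20 min with beads.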
# HP1b binding inh: HP1-beta chromodomain-methylated histone interaction inhibition; P83916; AlphaScreen HP1-beta / biotin-H3K9me3 peptide binding; Potency, µM (doses to about 114 µM), for inactives: at the top dose activity change, negative = inhibition, hits mostly inhibitors; 0.56% of 390,000 active; AID 540317; further: nearly all actives have a fitted effect of over 70% in size
#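 HP1-beta protein (50 nM final) preincubated 30 min at room temperature with biotinylated H3(1-18)K9me3 peptide (50 nM) in PBS pH 7.4, 0.01% Tween-20, then compound added for 30 min. AlphaScreen streptavidin donor/nickel chelate acceptor beads (10 ug/mL final), 30 min dark, luminescence read.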
# L3MBTL1 inh: L3MBTL1 (human) inhibition; Potency, µM (highest dose often 57.1 µM), inactives show at the top dose activity, negative = inhibition, most hits filed as inhibitors; 0.66% of 230,000 active; AlphaScreen L3MBTL1–H3K9me1 peptide binding; Q9Y468; further: on the % scale 0 is the no-effect control and ±100 the full control effect; nearly all actives have a fitted effect of over 60% in size
# Target sequence (Q9Y468 whole entry, looked up): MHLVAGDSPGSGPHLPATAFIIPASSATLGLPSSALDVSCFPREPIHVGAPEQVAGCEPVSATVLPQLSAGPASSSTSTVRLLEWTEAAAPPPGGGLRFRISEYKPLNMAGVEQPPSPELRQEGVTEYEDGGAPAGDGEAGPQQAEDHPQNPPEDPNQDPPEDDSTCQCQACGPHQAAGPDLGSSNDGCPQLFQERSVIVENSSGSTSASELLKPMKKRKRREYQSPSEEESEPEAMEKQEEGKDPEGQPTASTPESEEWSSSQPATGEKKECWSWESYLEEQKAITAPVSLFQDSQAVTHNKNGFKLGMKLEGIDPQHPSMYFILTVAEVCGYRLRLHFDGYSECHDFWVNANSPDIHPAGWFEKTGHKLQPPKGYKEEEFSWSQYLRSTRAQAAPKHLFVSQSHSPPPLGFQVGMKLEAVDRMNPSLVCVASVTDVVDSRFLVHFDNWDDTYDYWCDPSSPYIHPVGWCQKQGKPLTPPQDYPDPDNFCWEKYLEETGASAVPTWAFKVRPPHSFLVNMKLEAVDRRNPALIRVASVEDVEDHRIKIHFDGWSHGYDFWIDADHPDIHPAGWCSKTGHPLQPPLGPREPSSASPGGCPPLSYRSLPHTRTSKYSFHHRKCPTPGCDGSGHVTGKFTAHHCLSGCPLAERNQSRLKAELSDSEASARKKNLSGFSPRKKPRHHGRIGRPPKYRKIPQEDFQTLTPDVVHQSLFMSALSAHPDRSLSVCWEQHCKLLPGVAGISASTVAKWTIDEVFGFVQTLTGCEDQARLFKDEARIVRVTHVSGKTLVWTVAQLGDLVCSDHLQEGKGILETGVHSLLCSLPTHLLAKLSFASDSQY
#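 First, the protein-peptide complex forms for 30 min at room temperature (L3MBTL1 50 nM, biotinylated H3K9me1 peptide 75 nM). Next, compounds are pin-transferred and incubated 30 min. Finally, AlphaScreen beads are added and read after 30 min.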
# Sfp inh: blocks B. subtilis Sfp PPTase activity | Potency, µM, inactives show largest response in the series, negative = inhibition, usual class: inhibitors | Q9F4F7 | Biochemical Sfp PPTase activity, qHTS | 3.5% of 310,000 active;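 further: the enzyme is Sfp with the accession as filed and its product quenches rhodamine fluorescence; 0% = enzyme reaction without inhibitor and -100% = no enzyme wells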
#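 With Hepes-Na pH 7.6 buffer containing 10 mM MgCl2, Sfp (15 nM) modified BHQ-2-YbbR (12.5 uM) using rhodamine-CoA (5 uM). Two reads 30 minutes apart at 525/598 nm yielded each well's rate.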
# G9a inh: inhibitors of human histone lysine methyltransferase G9a | 8.8% of 350,000 active | AID 504332 | Potency, µM (doses to about 102 µM), inactives show at the top dose activity, negative = inhibition, most hits filed as inhibitors | G9a H3K9 monomethylation, AlphaScreen, 2 h; further: on the % scale 0 is the no-effect control and ±100 the full control effect; nearly all actives have a fitted effect of over 75% in size
#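 Quantitative HTS format: methyltransferase activity on a biotin-tagged H3K9 peptide is measured by AlphaScreen, using a rabbit anti-monomethyl-H3K9 antibody with streptavidin donor and anti-IgG acceptor beads. Final levels are 20 nM enzyme, 500 nM peptide, 20 uM SAM; 2 h RT.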
# * hit, by the source's call; ? = inconclusive; / = no result given; [ ] = remark or other dose. The call rests on the fitted dose curve; in most records, active means well fitted curve in the direction sought with a large enough effect; inconclusive means small, poorly fitted or top-dose-only effect, or another doubt; inactive means no such curve, though single readings can be large; an effect the other way counts as inactive or inconclusive. Potency means the concentration at half of the fitted maximal effect.
SMILES,JMJD2A Tudor,BAZ2B inh,HP1b binding inh,L3MBTL1 inh,Sfp inh,G9a inh
Cc1ccc(NC(=O)C2CC(=O)n3ncnc3N2)cc1C (stereo unspecified),2%,-27%,38%,-5%,15%,56µM*
Cc1cc(=O)[nH]c(-n2[nH]c3c(c2=O)CCCC3)n1,2.2µM*,13µM*,22%,-3%,-12%,-47%[59 µM]
COc1cccc(CNC(=O)CSc2nc(=O)[nH]c3c2CCCC3)c1,-4%,1%,31%,/,/,-7%[59 µM]
O=C(Cn1cc(S(=O)(=O)N2CCCC2)c(S(=O)(=O)N2CCCC2)c1)Nc1cccc(F)c1,-10%,11%[57.1 µM],3%,/,/,-12%[59 µM]
Cc1ccc(OCCCCCN2CCOCC2)c(Cl)c1,22µM*,/,50µM*,/,/,/
CCc1ccc(OCCCC(=O)Nc2ccc(N3CCOCC3)cc2)cc1,-25%,-1%,12%,55%,3%,/
COc1ccc(-n2c(CN3CCN(c4ccccc4)CC3)nc3ccc([N+](=O)[O-])cc3c2=O)c(OC)c1,?,-38%,?,/,-18%,40µM*
C=CCN(CC=C)C(=O)COC(=O)c1ccc(Sc2ncn[nH]2)c([N+](=O)[O-])c1,-21%,?,-1%,/,6%,28µM*
Cc1cc(C(C2C(=O)CC(C)(C)CC2=O)C2C(=O)CC(C)(C)CC2=O)cc(C)c1OC(F)F,-25%,-12%,4%,/,-10%,32µM*
O=C(O)c1ccc(CCN2CCN(CC=Cc3ccc(Cl)cc3)CC2)cc1,/,/,/,/,2%,/
CC(C(=O)NC1CCCC1)N(C(=O)Cn1nnc(-c2ccc(F)cc2)n1)c1ccccc1F (stereo unspecified),-7%,8%,6%,/,4%,-1%
CC1CCCN(CCC(=O)c2ccc(Br)cc2)C1 (stereo unspecified),-16%,5%,19%,0%,-14%,?
O=C(Cc1ccccc1[N+](=O)[O-])NCCCc1ccccc1,?,-1%,-13%,2%,9%,?
O=C(Nc1nc2c(s1)COc1ccccc1-2)c1cccs1,-4%,-3%,31%,/,-17%,45µM*
COc1ccc(-c2c3c(=O)n(C)c(=O)n(C)c3cn2-c2ccccc2O)cc1,3%[11.4 µM],?,-8%,-21%,-12%,?
Cc1ccc(N2C(=O)C(F)(F)C2c2ccccc2)cc1 (stereo unspecified),43%,125%,88%,/,-12%,66%
CC(=O)c1ccc(-c2ccc(C(=O)NC3CCCCCC3)o2)cc1,-5%,-22%,27%,0%,?,50µM*
COC(=O)C(C)Sc1nc2c(c(=O)[nH]c(=O)n2C)n1CCC(C)C (stereo unspecified),9%,-6%,20%,3%,-8%,-10%[59 µM]
CCOc1c(Br)cc(Br)cc1/C=C1\SC(N)=NC1=O,25µM*,?,10%,-6%,-12%,/
COc1ccc(NC(=O)COC(=O)CNS(=O)(=O)/C=C/c2ccccc2)cc1OC,-12%,-4%,30%,8%,/,17%[12.7 µM]
O=C(CSc1nc2ccccc2o1)N/N=C/c1ccc(O)c(O)c1,16µM*,45µM*,?,/,?,?
CC(=O)NC(Cc1c[nH]c2ccccc12)C(=O)OCC(=O)N1CCN(S(=O)(=O)c2ccc(Cl)cc2)CC1 (stereo unspecified),?,/,3%,/,/,/
COC(=O)C1=C(C)N(C2CCCCC2)C(=O)/C1=C\c1cccs1,?,3.2µM*,-33%,/,12%,3.2µM*
Nc1c(-c2nc(-c3ccc4c(c3)OCO4)cs2)c2ccccn2c1C(=O)c1ccccc1,?,-7%,28%,/,/,-6%[59 µM]
CN(C)c1ccc(-c2nc3ccccn3c2Nc2ccc3c(c2)OCCO3)cc1,13µM*,-32%,?,/,/,2.2µM*
SMILES,JMJD2A Tudor,BAZ2B inh,HP1b binding inh,L3MBTL1 inh,Sfp inh,G9a inh
COc1ccc(-c2nsc(SCC(=O)NCC3CCCO3)n2)cc1 (stereo unspecified),-15%,-24%,22%,1%,-1%,7.9µM*
O=C(C1CCCN(Cc2ccccc2F)C1)N1CCCCC1 (stereo unspecified),4µM*,20µM*,45µM*,/,-4%,10µM*
CN1CCN(c2ncc3nc(-c4ccccc4)c(=O)n(C)c3n2)CC1,/,/,/,/,16%,7%[0.501 µM]
COc1ccc(/C=C(/NC(=O)c2cccc([N+](=O)[O-])c2)C(=O)O)cc1,-8%,-4%,39%,/,4%,-4%
C=C(C)C(O)/C=C/CCCCCCC (stereo unspecified),/,/,/,/,11%,/
CCc1nc2sc3c(=O)[nH]cnc3c2c2c1CSC(C)(C)C2,-33%,?,16%,-6%,45µM*,2.2µM*
Cc1ccc2c(C)c(C(=O)NCCc3ccco3)oc2c1C,-8%,-9%,15%,/,-6%,25%
Cc1ccc(NC(=O)CCNS(=O)(=O)c2cccs2)cc1F,-2%,2%,28%,/,11%,10%
COc1ccc(CN(C)CC(=O)Nc2ccccc2C(F)(F)F)cc1,30%,8%,106%,20%,6%,60%
Cc1cc(S(=O)(=O)NCc2ccncc2)c(C)cc1Br,0%,-2%,16%,/,5%,-2%
Cc1cc(Nc2cccc(C(F)(F)F)c2)nc2ccc(NC(=O)c3cccnc3)cc12,-10%,16%,39%,/,/,18%[59 µM]
COc1ccc(N(C)C(=O)c2nc(-c3cccc(F)c3)n3c2CCCCC3)c(OC)c1,-27%,-25%,23%,/,/,-23%[59 µM]
FC(F)(F)c1cnc(Sc2nnc(-c3cccs3)n2CC2CCCO2)c(Cl)c1 (stereo unspecified),-8%,-27%,15%,/,0%,-36%[12.7 µM]
COc1ccccc1-n1c(-c2ccccc2)n[nH]c1=S,2.8µM*,-24%,12%,-2%,71µM*,/
O=C(O)c1ccccc1C(=O)Nc1c(-c2ccccc2)nc2ccccn12,-13%,-1%,31%,2%,8%,/
c1ccc2c3c([nH]c2c1)C(C1CCCCC1)N(Cc1ncc[nH]1)CC3 (stereo unspecified),?,?,-7%,-10%,-1%,45µM*
CCOC(=O)C1Nc2ccc(C(=O)O)cc2C2C=CCC12 (stereo unspecified),4µM*,40µM*,7.9µM*,-8%[2.29 µM],22µM*,24%[0.501 µM]
COc1ccccc1N1CCN(C/C=C/c2ccc(N(C)C)cc2)CC1,/,40µM*,/,?,?,?
Nc1ccc2cccc(O)c2c1,28µM*,/,?,/,/,/
O=C(N/N=C/C(Br)=C/c1ccccc1)c1n[nH]c2c1CCC2,?,8%,13%,/,?,63%[12.7 µM]
